Laboratory results as given in PubChem BioAssay AID1159580 (chemical genetic matrix, 2015).
In all, about 5,500 compounds went through this assay and about 2,000 (36%) were called active. About 18% were inconclusive and are not listed. The list shows a part of the results. Unmarked numbers belong to inactive results. Cut-off read from the data, not from the text of the source: active = normalized growth mostly below about 0.91 (no sharp cut-off); inconclusive = no clear call, values can overlap the other calls; inactive = mostly above about 0.92.

Experiment: chemical genetic growth profiling, strain panel (AID 1159580);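 note: tested at 20 µM; growth read once vehicle control cultures reached saturation at 30 °C; 1 = growth at the plate median or of vehicle wells; lower values mean less growth of the strain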
Conditions: growth OD

## O=S(=O)(O)CCS
S. cerevisiae deletion strains, locus YKL009W, strain mrt4, stronger effect = lower value
  normalized growth: 1.02
S. cerevisiae deletion strains, locus YKL068W, stronger effect = lower value
  normalized growth: 0.993
S. cerevisiae deletion strains, locus YKL085W, strain MDH1 (second series), stronger effect = lower value
  normalized growth: 0.99
S. cerevisiae deletion strains, locus YKL085W, strain MDH1, stronger effect = lower value
  normalized growth: 0.99
S. cerevisiae deletion strains, locus YKL160W, strain elf1, stronger effect = lower value
  normalized growth: 0.941
S. cerevisiae deletion strains, locus YKL190W, strain CNB1, stronger effect = lower value
  normalized growth: 1.01
S. cerevisiae deletion strains, locus YKR001C, strain vps1, stronger effect = lower value
  normalized growth: 1.02
S. cerevisiae deletion strains, locus YKR026C, strain gcn3, stronger effect = lower value
  normalized growth: 0.996
S. cerevisiae deletion strains, locus YKR091W, strain srl3, stronger effect = lower value
  normalized growth: 0.98
S. cerevisiae deletion strains, locus YLL001W, strain dnm1, stronger effect = lower value
  normalized growth: 1
S. cerevisiae deletion strains, locus YLL026W, stronger effect = lower value
  normalized growth: 1.01
S. cerevisiae deletion strains, locus YLL041C, strain sdh2, stronger effect = lower value
  normalized growth: 1
S. cerevisiae deletion strains, locus YLR027C, strain aat2, stronger effect = lower value
  normalized growth: 0.997
S. cerevisiae deletion strains, locus YLR039C, strain RIC1, stronger effect = lower value
  normalized growth: 1.03
S. cerevisiae deletion strains, locus YLR058C, strain SHM2, stronger effect = lower value
  normalized growth: 1.02
S. cerevisiae deletion strains, locus YLR102C, strain apc9, stronger effect = lower value
  normalized growth: 0.992
S. cerevisiae deletion strains, locus YLR113W, strain HOG1, stronger effect = lower value
  normalized growth: 0.956
S. cerevisiae deletion strains, locus YLR221C, strain rsa3, stronger effect = lower value
  normalized growth: 1.03
S. cerevisiae deletion strains, locus YLR258W, strain gsy2, stronger effect = lower value
  normalized growth: 1
S. cerevisiae deletion strains, locus YLR262C, strain YPT6 (second series), stronger effect = lower value
  normalized growth: 1.01
S. cerevisiae deletion strains, locus YLR262C, strain YPT6, stronger effect = lower value
  normalized growth: 1.05
S. cerevisiae deletion strains, locus YLR268W, strain sec22, stronger effect = lower value
  normalized growth: 0.993
S. cerevisiae deletion strains, locus YLR320W, strain mms22, stronger effect = lower value
  normalized growth: 0.979
S. cerevisiae deletion strains, locus YLR330W, strain CHS5, stronger effect = lower value
  normalized growth: 1.02
S. cerevisiae deletion strains, locus YLR342W, strain FKS1 (second series), stronger effect = lower value
  normalized growth: 0.989
S. cerevisiae deletion strains, locus YLR342W, strain FKS1, stronger effect = lower value
  normalized growth: 0.965
S. cerevisiae deletion strains, locus YLR357W, strain rsc2, stronger effect = lower value
  normalized growth: 0.912
S. cerevisiae deletion strains, locus YLR370C, strain arc18, stronger effect = lower value
  normalized growth: 0.98
S. cerevisiae deletion strains, locus YLR371W, strain rom2, stronger effect = lower value
  normalized growth: 0.996
S. cerevisiae deletion strains, locus YLR384C, strain iki3, stronger effect = lower value
  normalized growth: 0.97
S. cerevisiae deletion strains, locus YLR418C, strain cdc73, stronger effect = lower value
  normalized growth: 0.976
S. cerevisiae deletion strains, locus YML016C, strain PPZ1, stronger effect = lower value
  normalized growth: 1.01
S. cerevisiae deletion strains, locus YML032C, strain rad52, stronger effect = lower value
  normalized growth: 0.992
S. cerevisiae deletion strains, locus YML120C, strain ndi1, stronger effect = lower value
  normalized growth: 0.993
S. cerevisiae deletion strains, locus YML124C, strain tub3, stronger effect = lower value
  normalized growth: 0.994
S. cerevisiae deletion strains, locus YMR058W, strain fet3, stronger effect = lower value
  normalized growth: 1.01
S. cerevisiae deletion strains, locus YMR078C, strain ctf18, stronger effect = lower value
  normalized growth: 0.991
S. cerevisiae deletion strains, locus YMR125W, strain sto1, stronger effect = lower value
  normalized growth: 0.961
S. cerevisiae deletion strains, locus YMR129W, stronger effect = lower value
  normalized growth: 0.988
S. cerevisiae deletion strains, locus YMR205C, strain PFK2, stronger effect = lower value
  normalized growth: 1.01
S. cerevisiae deletion strains, locus YMR223W, strain ubp8, stronger effect = lower value
  normalized growth: 0.987
S. cerevisiae deletion strains, locus YMR231W, strain pep5, stronger effect = lower value
  normalized growth: 0.978
S. cerevisiae deletion strains, locus YMR307W, strain GAS1, stronger effect = lower value
  normalized growth: 1
S. cerevisiae deletion strains, locus YNL067W, strain RPL9B, stronger effect = lower value
  normalized growth: 1.03
S. cerevisiae deletion strains, locus YNL071W, strain lat1, stronger effect = lower value
  normalized growth: 0.996
S. cerevisiae deletion strains, locus YNL153C, strain GIM3, stronger effect = lower value
  normalized growth: 1.04
S. cerevisiae deletion strains, locus YNL183C, strain NPR1, stronger effect = lower value
  normalized growth: 0.933
S. cerevisiae deletion strains, locus YNL209W, strain ssb2, stronger effect = lower value
  normalized growth: 0.981
S. cerevisiae deletion strains, locus YNL233W, strain BNI4, stronger effect = lower value
  normalized growth: 1.02
S. cerevisiae deletion strains, locus YNL248C, strain rpa49, stronger effect = lower value
  normalized growth: 0.947
S. cerevisiae deletion strains, locus YNL250W, strain rad50, stronger effect = lower value
  normalized growth: 0.987
S. cerevisiae deletion strains, locus YNL271C, strain bni1, stronger effect = lower value
  normalized growth: 0.981
S. cerevisiae deletion strains, locus YNL298W, strain CLA4, stronger effect = lower value
  normalized growth: 0.982
S. cerevisiae deletion strains, locus YNL307C, strain MCK1, stronger effect = lower value
  normalized growth: 0.984
S. cerevisiae deletion strains, locus YNL322C, strain KRE1 (second series), stronger effect = lower value
  normalized growth: 0.967
S. cerevisiae deletion strains, locus YNL322C, strain KRE1, stronger effect = lower value
  normalized growth: 1.01
S. cerevisiae deletion strains, locus YNR049C, strain mso1, stronger effect = lower value
  normalized growth: 0.964
S. cerevisiae deletion strains, locus YNR052C, strain pop2, stronger effect = lower value
  normalized growth: 0.995
S. cerevisiae deletion strains, locus YOL006C, strain TOP1, stronger effect = lower value
  normalized growth: 1.07
S. cerevisiae deletion strains, locus YOL012C, strain htz1
  normalized growth: 1.22
S. cerevisiae deletion strains, locus YOL147C, strain pex11, stronger effect = lower value
  normalized growth: 0.989
S. cerevisiae deletion strains, locus YOR001W, strain rrp6, stronger effect = lower value
  normalized growth: 0.996
S. cerevisiae deletion strains, locus YOR061W, strain CKA2, stronger effect = lower value
  normalized growth: 1.02
S. cerevisiae deletion strains, locus YOR069W, strain VPS5, stronger effect = lower value
  normalized growth: 1.01
S. cerevisiae deletion strains, locus YOR070C, strain gyp1, stronger effect = lower value
  normalized growth: 0.988
S. cerevisiae deletion strains, locus YOR080W, strain dia2, stronger effect = lower value
  normalized growth: 0.964
S. cerevisiae deletion strains, locus YOR083W, strain WHI5, stronger effect = lower value
  normalized growth: 0.888 (active)
S. cerevisiae deletion strains, locus YOR106W, strain vam3, stronger effect = lower value
  normalized growth: 0.982
S. cerevisiae deletion strains, locus YOR136W, strain idh2, stronger effect = lower value
  normalized growth: 0.994
S. cerevisiae deletion strains, locus YOR144C, strain elg1, stronger effect = lower value
  normalized growth: 0.993
S. cerevisiae deletion strains, locus YOR184W, strain ser1, stronger effect = lower value
  normalized growth: 0.983
S. cerevisiae deletion strains, locus YOR231W, strain MKK1, stronger effect = lower value
  normalized growth: 0.974
S. cerevisiae deletion strains, locus YOR265W, strain rbl2, stronger effect = lower value
  normalized growth: 0.999
S. cerevisiae deletion strains, locus YOR270C, strain vph1, stronger effect = lower value
  normalized growth: 0.939
S. cerevisiae deletion strains, locus YOR290C, strain snf2, stronger effect = lower value
  normalized growth: 0.974
S. cerevisiae deletion strains, locus YOR316C, strain cot1, stronger effect = lower value
  normalized growth: 0.988
S. cerevisiae deletion strains, locus YPL051W, strain arl3, stronger effect = lower value
  normalized growth: 0.991
S. cerevisiae deletion strains, locus YPL055C, strain LGE1, stronger effect = lower value
  normalized growth: 1.07
S. cerevisiae deletion strains, locus YPL078C, strain atp4, stronger effect = lower value
  normalized growth: 0.969
S. cerevisiae deletion strains, locus YPL106C, strain sse1, stronger effect = lower value
  normalized growth: 0.96
S. cerevisiae deletion strains, locus YPL240C, strain hsp82, stronger effect = lower value
  normalized growth: 0.994
S. cerevisiae deletion strains, locus YPL241C, strain CIN2, stronger effect = lower value
  normalized growth: 1.01
S. cerevisiae deletion strains, locus YPL256C, strain CLN2, stronger effect = lower value
  normalized growth: 0.997
S. cerevisiae deletion strains, locus YPR119W, strain clb2, stronger effect = lower value
  normalized growth: 0.99
S. cerevisiae deletion strains, locus YPR141C, strain kar3, stronger effect = lower value
  normalized growth: 0.987
S. cerevisiae deletion strains, locus YPR163C, strain tif3, stronger effect = lower value
  normalized growth: 0.99
S. cerevisiae deletion strains, locus YPR167C, strain met16, stronger effect = lower value
  normalized growth: 0.98
S. cerevisiae deletion strains, strain wtn01, stronger effect = lower value
  normalized growth: 0.981
S. cerevisiae strains, strain wild type, stronger effect = lower value
  normalized growth: 1.01
